These results are taken from PubChem BioAssay AID1559 (National Center for Advancing Translational Sciences (NCATS), 2009).

Structures are written as SMILES. Records with an inconclusive call do not appear. Entries that show only a call come without a potency. The source made the active and inactive calls. The call rests on the fitted dose curve; in most records, active means well fitted curve in the direction sought with a large enough effect; inconclusive means small, poorly fitted or top-dose-only effect, or another doubt; inactive means no such curve, though single readings can be large or run the other way.

For the experiment, the target named is Microtubule-associated protein tau (Homo sapiens) (UniProt P10636). As to the kind of experiment: Confirmation Concentration-Response Assay for Inhibitors of Tau Fibril Formation, Fluorescence Polarization. As to conditions: recombinant tau K18 P301L (four-repeat tau fragment) heparin fibrillization, Alexa594 FP; series mostly up to 57.1 µM. From the text: NIH Molecular Libraries Probe Production Network [MLPCN] NIH Chemical Genomics Center [NCGC] MLPCN Grant: X01 MH083262-01 Assay Provider: Carlo Ballatore, University of Pennsylvania NCGC Assay Overview: The microtubule-associated protein tau is an abundant protein in the axons of neurons that stabilizes microtubules. With its ability to modulate microtubule dynamics, tau contributes directly or indirectly, to key structural and regulatory cellular functions. Particularly important is the influence tau exerts on axonal transport, which allows signaling molecules, trophic factors and other essential cellular constituents to travel along the axons. Under pathological conditions, tau becomes sequestered into insoluble aggregates called neurofibrillary tangles. This phenomenon is believed to have pathological consequences by promoting axonal transport deficits that ultimately lead to synaptic dysfunction and neuronal loss. To identify inhibitors of tau aggregation, a heparin-induced tau fibril formation assay was used that employed a recombinantly expressed fragment of tau, K18 (Q242-E372), bearing a P301L mutation (Gustke et al. 1994; Hong et al. 1998). […] Gustke, N., B. Trinczek, et al. (1994). "Domains of tau protein and interactions with microtubules." Biochemistry 33(32): 9511-22. Hong, M., V. Zhukareva, et al. (1998). "Mutation-specific functional impairments in distinct tau isoforms of hereditary FTDP-17." Science 282(5395): 1914-7. Li, W. and V. M. Lee (2006). "Characterization of two VQIXXK motifs for tau fibrillization in vitro." Biochemistry 45(51): 15692-701. von Bergen, M., S. Barghorn, et al. (2001). "Mutations of tau protein in frontotemporal dementia promote aggregation of paired helical filaments by enhancing local beta-structure." J Biol Chem 276(51): 48165-74.
Chain of Microtubule-associated protein tau (Homo sapiens) (P10636 561-689 P618L limits assumed): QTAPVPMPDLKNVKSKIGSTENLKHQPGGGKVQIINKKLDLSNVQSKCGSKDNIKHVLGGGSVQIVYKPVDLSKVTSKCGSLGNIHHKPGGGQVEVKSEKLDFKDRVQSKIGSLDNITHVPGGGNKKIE
For screening, 2 uL/well human K18 P301L (15 uM unlabeled and 0.24 uM Alexa 594-labeled tau final concentrations) in reagent buffer (100 mM sodium acetate pH 7) was dispensed into black solid 1536-well plates (Grenier) using a solenoid-based dispenser. Following transfer of 23 nL compound or DMSO vehicle by a pin tool, 2 uL/well heparin (20 uM final concentration) in reagent buffer was added and the plate centrifuged 15 s at 1000 RPM. Plates were incubated 6 hr at 37 C and then 1 uL/well ThT (30 uM final concentration) was added. After a 1 hr ambient incubation, the plates were read by an Envision (Perkin Elmer) to monitor Alexa 594 FP (555 nm excitation and 632 nm emission). Keywords: NIH Roadmap, MLPCN, MLI, MLSMR, NCGC, qHTS, tau, tauopathies, Alzheimer's disease, fibril, neurodegeneration, aggregation
(Polarisation of emitted light reports the rotation of a fluorescent probe.)
In the case of `CCOC(=O)c1c(N)sc2c1CN(C)CC2`, the Potency entry is “inactive”.

For the molecule `CCOC(=O)c1nn(-c2cccc(C(F)(F)F)c2)c(=O)c2c(N)scc12`, the Potency result is “inactive”. With `Nc1scc2c(C(=O)O)nn(-c3ccccc3)c(=O)c12` the figure was 7.08 µM (active). The value for `O=C(Cc1ccccc1)Nc1sc2c(c1C(=O)Nc1ccc(Cl)cc1)CCCC2` was “inactive”.

As to `O=C(Nc1cccc(-c2nc3ccccc3o2)c1)c1cc([N+](=O)[O-])ccc1N1CCOCC1`, the Potency entry is “inactive”. With `Cc1nc2ccccc2oc1=O` the entry was “inactive”; with `COC(=O)C1CCc2sc(N)c(C(=O)OCc3ccccc3)c21` (configuration not stated), “inactive”; with `CCN(CC)S(=O)(=O)c1cccc(NC(=O)Nc2cccc(C(F)(F)F)c2)c1`, 2.82 µM (active). The value for `O=S(=O)(c1ccc2nc(-c3ccco3)c(-c3ccco3)nc2c1)N1CCOCC1` was 7.94 µM (active). With `CN(c1ccccc1)S(=O)(=O)c1nnc(NC(=O)COc2ccccc2)s1` the entry was “inactive”; with `NC[C@@H](O)c1ccc(O)c(O)c1`, “inactive”. `NCCc1ccc(O)c(O)c1`: the Potency entry is “inactive”. For `N#Cc1cccc(NC(=O)c2ccc3c(c2)N(Cc2cccc(Cl)c2)C(=O)c2ccccc2S3(=O)=O)c1`, the Potency entry is “inactive”. The value for `O=C(Nc1nc2ccc(S(=O)(=O)N3CCCC3)cc2s1)c1ccc(F)cc1` was “inactive”; that for `O=C(Cc1ccccc1)Nc1sc2c(c1C(=O)Nc1cccc(Cl)c1)CCCC2` was “inactive”. For the molecule `COc1cc(/C=N/N=C2/NC(=O)C(CC(=O)O)S2)ccc1OCc1ccc(Cl)cc1` (configuration not stated), the Potency result was “inactive”. `COC(=O)C1CCc2sc(NC(=O)Cc3ccccc3)c(C(=O)Nc3ccc(Cl)cc3)c21` (configuration not stated): the Potency result is “inactive”. The value for `Cc1ccc(NCc2cc3cc4c(cc3n(CC(=O)Nc3ccc(C)cc3)c2=O)OCCO4)cc1` was “inactive”.

For `COc1ccc2c(c1)c(CC(=O)N1CCOCC1)c(C)n2C(=O)c1ccc(Cl)cc1`, the Potency entry is “inactive”. The value for `CCOC(=O)c1c(N)sc2c1CCOC2` was “inactive”; that for `CC1CCc2c(sc(NC(=O)Cc3ccccc3)c2C(=O)Nc2ccc(Cl)cc2)C1` (configuration not stated) was “inactive”. With `S=C1Cc2ccccc2N1` the entry was “inactive”; with `COc1ccc(NC(=O)c2c(NC(=O)Cc3ccccc3)sc3c2CCCC3)cc1`, “inactive”; with `Cc1[nH]c(=O)c(C#N)cc1-c1ccncc1`, “inactive”. With `CC(C)(C)c1ccc(NC(=O)N2CCN(c3ccc([N+](=O)[O-])cn3)CC2)cc1` the entry was “inactive”; with `Cc1ccc(NC(=O)c2c(NC(=O)Cc3ccccc3)sc3c2CCCC3)cc1`, “inactive”; with `O=C(NCCCO)Nc1ccc2nc(-c3ccco3)c(-c3ccco3)nc2c1`, 7.94 µM (active).
